Experimental findings from PubChem BioAssay (EPA / NIEHS) are described below.

Read-out in test [1]: UDP glucuronosyltransferase (UGT1A1), UGT1A1 (gene 54658)
Kind of test: LTEA_HepaRG_UGT1A1: Life Technologies and Expression Analysis (LTEA) Assay for UDP glucuronosyltransferase (UGT1A1) using HepaRG (AID 2283538; active means hit-call score of the fitted dose curve at least 0.9, where 1 is the maximum; inactive means score below 0.9). Conditions: mRNA level, 48 h; actives raise or lower the signal. Summed up:
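Human liver HepaRG cultures receive test chemical for 48 h, up to 100 uM in 0.5% DMSO, with phenobarbital induction controls. UGT1A1 mRNA is measured by qRT-PCR and normalized to ACTB, GAPDH and POLR2A.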

Read-out in test [2]: UDP glucuronosyltransferase (UGT1A6), UGT1A6 (gene 54578)
As to the kind of experiment: LTEA_HepaRG_UGT1A6: Life Technologies and Expression Analysis (LTEA) Assay for UDP glucuronosyltransferase (UGT1A6) using HepaRG (AID 2283539; active means hit-call score of the fitted dose curve at least 0.9, where 1 is the maximum; inactive means score below 0.9). Conditions: mRNA level, 48 h; actives raise or lower the signal. Summed up:
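Measures mRNA change in HepaRG hepatic cells exposed 48 h to chemicals (eight-point, maximum 100 uM, 0.5% DMSO vehicle) in serum-free induction medium. Expression normalized to endogenous controls; DMSO served as negative control and baseline.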

Read-out in test [3]: X-box binding protein 1 (XBP1), XBP1 (gene 7494)
Kind of test: LTEA_HepaRG_XBP1: Life Technologies and Expression Analysis (LTEA) Assay for X-box binding protein 1 (XBP1) using HepaRG (AID 2283540; active means hit-call score of the fitted dose curve at least 0.9, where 1 is the maximum; inactive means score below 0.9). Conditions: mRNA level, 48 h; actives raise or lower the signal. An outline of the steps: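 Eight concentrations (half-log, highest 100 uM, 0.5% DMSO) tested in duplicate on HepaRG cells over 48 h in serum-free induction medium; qRT-PCR of XBP1 normalised to ACTB, GAPDH, POLR2A.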

Test [4] is described as follows: LTEA_HepaRG_LDH_cytotoxicity: Cytotoxicity Assessment in the Life Technologies and Expression Analysis (LTEA) Assay (AID 2283563).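 On AC50: LDH activity released into spent culture medium as a marker of cell death.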 Summed up: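 Spent-medium LDH after 48 h chemical exposure of HepaRG cells in serum-free induction medium; eight concentrations, half-log dilutions from 100 uM, duplicate wells, fitted upward relative to 0.5% DMSO.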
Test [5] can be described thus: TOX21_p53_BLA_p2_viability: Viability Assessment in the Tox21 HCT-116 p53 Agonism Beta-lactamase Assay, Phase 2 (AID 2283591).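 Further: compound exposure lasted 16 h at 37 °C; actives lower the ATP signal meaning cytotoxicity.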 An outline of the steps: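 HCT-116 p53-bla cells (4000/well) rested 5 h at 37C, then received compounds in DMSO (217-fold dilution) for 16 h at 37C, 5% CO2. After the CCF4 read, CellTiter-Glo was added; ATP luminescence was read after 30 min at room temperature.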

The target in test [6] is Cellular tumor antigen p53 (Homo sapiens) (UniProt P04637). As to the kind of experiment: TOX21_p53_BLA_p2_ratio: Tox21 HCT-116 p53 Agonism Beta-lactamase Assay, Ratio, Phase 2 (AID 2283592). Summed up:
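Human colon HCT116 cells with an inducible p53 beta-lactamase reporter are exposed to test chemicals for 16 h at 37C. Reporter induction is read as the 460/530 nm emission ratio after CCF4-AM loading, normalized to DMSO.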

Test [7] is described as follows: TOX21_p53_BLA_p3_viability: Viability Assessment in the Tox21 HCT-116 p53 Agonism Beta-lactamase Assay, Phase 3 (AID 2283593).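 Further: cells exposed to compound for 16 h before reading.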 An outline of the steps: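 HCT-116 cells (4000/well) rested 5 h at 37C, then got DMSO compounds by pin tool (217-fold dilution) for 16 h at 37C, 5% CO2. After the bla read, CellTiter-Glo was added and luminescence read at 30 min, room temperature.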

Test [8] addresses Cellular tumor antigen p53 (Homo sapiens) (UniProt P04637). Kind of test: TOX21_p53_BLA_p3_ratio: Tox21 HCT-116 p53 Agonism Beta-lactamase Assay, Ratio, Phase 3 (AID 2283596). Summed up: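 HCT116 p53-bla cells (4000/well) given compound in DMSO (217-fold dilution) after 5 h, incubated 16 h at 37C. CCF4-AM substrate 2 h at room temperature; 460/530 nm emission ratio, gain fitted against DMSO.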

The nature of test [9]: TOX21_p53_BLA_p4_viability: Viability Assessment in the Tox21 HCT-116 p53 Agonism Beta-lactamase Assay, Phase 4 (AID 2283597).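 Further: hits lower the luminescence signal meaning cytotoxicity.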 An outline of the steps: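 Luminescent ATP readout (CellTiter-Glo, 30 min, room temperature) in the same wells as the p53 bla ratio. HCT116 cells were treated for 16 h at 37C with DMSO-dissolved compounds.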
Test [10] concerns the target Cellular tumor antigen p53 (Homo sapiens) (UniProt P04637). As to the kind of experiment: TOX21_p53_BLA_p5_ratio: Tox21 HCT-116 p53 Agonism Beta-lactamase Assay, Ratio, Phase 5 (AID 2283599). Summed up:
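HCT-116 cells carrying a p53-inducible beta-lactamase reporter were seeded at 4000 cells/well and dosed after 5 h with compound in DMSO (217-fold dilution). After 16 h at 37C, CCF4-AM substrate was added for 2 h, and the 460/530 nm emission ratio was scored as gain-of-signal versus DMSO.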

Values joined by “and” are separate entries in the source; they are usually repeats but may differ in a detail not shown here. Identical values can stand only once. Inconclusive results are not listed. Some structures have more than one record in an assay (separate samples or runs), and their calls can disagree. Active and inactive are the calls of the source. How the source made its calls, unless noted: active means hit-call score of the fitted dose curve at least 0.9, where 1 is the maximum; inconclusive means response in the unintended direction; inactive means score below 0.9.

Chain of Cellular tumor antigen p53 (Homo sapiens) (P04637 whole entry, looked up): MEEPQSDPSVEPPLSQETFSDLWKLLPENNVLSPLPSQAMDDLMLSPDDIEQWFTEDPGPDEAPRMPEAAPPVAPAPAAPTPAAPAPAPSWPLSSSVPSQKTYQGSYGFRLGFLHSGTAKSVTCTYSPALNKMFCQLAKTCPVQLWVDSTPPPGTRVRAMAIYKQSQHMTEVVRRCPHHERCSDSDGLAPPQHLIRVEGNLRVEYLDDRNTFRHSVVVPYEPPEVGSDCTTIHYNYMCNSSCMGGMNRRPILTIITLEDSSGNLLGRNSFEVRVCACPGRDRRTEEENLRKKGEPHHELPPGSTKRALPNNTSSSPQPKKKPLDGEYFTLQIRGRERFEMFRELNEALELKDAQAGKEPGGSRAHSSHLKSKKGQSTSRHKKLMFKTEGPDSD

In general, AC50 refers to the midpoint of the concentration-response curve, whichever way the signal moves. As for `CCc1nn(C)c(C(=O)NCc2ccc(C(C)(C)C)cc2)c1Cl`, the AC50 in test [1] is 27.8 µM (active); in test [2] it was 37.1 µM (active); in test [3] it was 13.6 µM (active); in test [4], 27.3 µM (active); in test [5], 46.1 µM (active); in [6] it was 0.0232 µM (active). The AC50 in [9] was 46.1 µM (active). The call in [7] and in test [8] was inactive.

Take `C#CCOS(=O)OC1CCCCC1Oc1ccc(C(C)(C)C)cc1` (stereo unspecified): the concentration at half-maximal activity (AC50) was 27.5 µM (active) in [1]; 26.4 µM (active) in test [2]; 29.3 µM (active) in test [4]; 2.65 µM (active) and 1.54 µM (active) in [6]; 2.53 µM (active) in test [8]; 70.4 µM (active) in test [9]. Also, the compound was classed as inactive in test [3], in test [5], in [7], in test [8], in test [9] and in [10].

For `CCCN(CCC)c1c([N+](=O)[O-])cc(S(N)(=O)=O)cc1[N+](=O)[O-]`, the concentration at half-maximal activity (AC50) in test [1] was 7.17 µM (active) and 86.5 µM (active) and 89.5 µM (active); in [2] it was 79.1 µM (active) and 78.9 µM (active); in test [3], 96.7 µM (active) and 79.1 µM (active); in [4], 76.5 µM (active) and 78.3 µM (active) and 77.5 µM (active). The outcome in [2] and in [3] was inactive.

In the case of `CNC(=S)S`, the result in [1], in test [2], in test [3], in test [4], in test [5] and in [6] was inactive. Also, the compound was classed as inactive in test [7], in test [8], in [9] and in test [10].

For the compound `CCCCNC(=O)OCC#CI`, the AC50 is 24.9 µM (active) in test [1]; 50 µM (active) in [3]; 67 µM (active) in [6]; 59.5 µM (active) and 78 µM (active) in [8]; 35.9 µM (active) in test [9]; 78.1 µM (active) in test [10]. The compound was called inactive in test [2], in test [4], in [5], in test [6], in test [7] and in test [9]. The result in [10] was inactive.

As for `COc1ccc(C(c2ccc(OC)cc2)C(Cl)(Cl)Cl)cc1`, the concentration at half-maximal activity (AC50) was 12 µM (active) in [1], 79.2 µM (active) in test [2] and 83.4 µM (active) in [4]. Also, the result in [3], in test [5], in test [6], in [7], in [8] and in test [9] was inactive. Moreover, in test [10], the result was inactive.

Take `Oc1ccccc1-c1ccccc1`: the outcome in [1], in test [2], in test [3], in test [4], in test [5] and in [6] was inactive. Further, the call in [7], in test [8], in [9] and in test [10] was inactive.

Take `O=C(Nc1ccccc1)Nc1ccnc(Cl)c1`: the AC50 in test [1] was 79.6 µM (active); in test [2], 76.8 µM (active); in test [3], 72.1 µM (active); in test [4] it was 39.4 µM (active); in test [8], 46.1 µM (active). Further, the result in [5], in test [6], in [7], in [9] and in [10] was inactive.

`CCON=C(CC)C1=C(O)CC(c2c(C)cc(C)cc2C)CC1=O` (stereo unspecified): the AC50 in test [1] is 27.9 µM (active). Further, the compound was classed as inactive in test [2], in test [3], in test [4], in test [5], in test [6] and in [7]. The result in [8], in test [9] and in [10] was inactive.

With `COc1cnc(OC)n2nc(NS(=O)(=O)c3c(OCC(F)F)cccc3C(F)(F)F)nc12`, in [1], the AC50 was 19 µM (active). The compound was classed as inactive in [2], in [3], in test [4], in test [5], in [6] and in test [7]. Also, the result in test [8] was inactive.

Consider `CNC(=O)ON=CC(C)(C)SC`, for which the result in test [1], in test [2], in test [3], in test [4], in test [5] and in test [6] was inactive. Further, the compound was called inactive in test [7], in test [8], in [9] and in [10].

As for `CN(C)C(=S)SSC(=S)N(C)C`, the outcome in test [1], in [2], in test [3], in test [4], in test [5] and in test [6] was inactive. Moreover, the compound was called inactive in test [7], in test [8], in test [9] and in test [10]. In addition, the half-maximal activity concentration (AC50) in test [6] was 33 µM (active); in test [8] it was 29.3 µM (active); in [10], 77 µM (active).
